Each structure is given as a SMILES string. Results filed as inconclusive are left out. A call without a number means that no potency is given here. Calls of active or inactive are those of the source. Calls come from the whole dose curve; as a rule, active = well fitted cell-killing curve with a large enough effect; inconclusive = small, poorly fitted or top-dose-only effect; inactive = flat fitted curve, though single readings scatter.

The first test is described as follows: Cell Viability - LYMP2-009 (AID 968).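 Note: cells exposed to compound for 24 h at 37 °C; nearly all actives have a fitted effect of over 55% in size.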 Note: potency is the fitted concentration of half-maximal effect. Particulars: LYMP2-009 lymphoblastoid cell viability; series mostly up to 92.2 µM.
Consider `NC(=Nc1ccccc1)Nc1ccccc1`, for which the Potency entry was “inactive”.
`CN=C(NC#N)NCCSCc1nc[nH]c1C`: the Potency result was “inactive”.
Same read-out and setting: under `NC(=O)N1c2ccccc2C=Cc2ccccc21` stands “inactive”.
On to `Nc1ncn([C@@H]2O[C@H](CO)[C@@H](O)[C@H]2O)c(=O)n1`, for which the Potency is 15.8 µM (active).
Turning to `COc1cc(Cc2cnc(N)nc2N)cc(OC)c1OC`, the Potency entry is “inactive”.
Turning to `O=c1[nH]c(=O)n([C@H]2C[C@H](O)[C@@H](CO)O2)cc1Br`, the Potency result is “inactive”.
For `CCCCNC(=O)NS(=O)(=O)c1ccc(C)cc1`, the Potency result is “inactive”.
As for `CCCCOCCOCCOCc1cc2c(cc1CCC)OCO2`, the Potency entry is “inactive”.
Still for that read-out and setting: under `Nc1nc(N)c2nc(-c3ccccc3)c(N)nc2n1` stands “inactive”; under `COc1ccc(CN(CCN(C)C)c2ccccn2)cc1`, “inactive”.

Another test can be described thus: Cell Viability - LYMP2-011 (AID 969).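 Note: cells exposed to compound for 24 hours; nearly all actives have a fitted effect of over 60% in size.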 To be noted: LYMP2-011 lymphoblastoid cells viability; series mostly up to 92.2 µM. In outline:
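Cells seeded at 2500 per well rest 5 hr before compound addition, then incubate 24 hr at 37 C. CellTiter-Glo reagent is added for 30 min at room temperature before luminescence detection.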
In the case of `NC(=Nc1ccccc1)Nc1ccccc1`, the result was inactive.
On to `CN=C(NC#N)NCCSCc1nc[nH]c1C`, for which the compound was classed as inactive.
Consider `NC(=O)N1c2ccccc2C=Cc2ccccc21`, for which the outcome was inactive.
Turning to `COc1cc(Cc2cnc(N)nc2N)cc(OC)c1OC`, the compound was called inactive.
On to `O=c1[nH]c(=O)n([C@H]2C[C@H](O)[C@@H](CO)O2)cc1Br`, for which the compound was classed as inactive.
`CCCCNC(=O)NS(=O)(=O)c1ccc(C)cc1`: the outcome was inactive.
Consider `CCCCOCCOCCOCc1cc2c(cc1CCC)OCO2`, for which the result was inactive.
The same measure, in the same setting: the entry for `Nc1nc(N)c2nc(-c3ccccc3)c(N)nc2n1` is “inactive”.
Regarding `COc1ccc(CN(CCN(C)C)c2ccccn2)cc1`, the compound was called inactive.

A short description of a further test: Cell Viability - LYMP2-013 (AID 970).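 Note: cells exposed to compound for 24 h at 37 °C; nearly all actives have a fitted effect of over 55% in size.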 Particulars: LYMP2-013 lymphoblastoid cells viability; series mostly up to 92.2 µM. The method in brief: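 In complete culture medium, human lymphoblastoid cells were dosed for 24 hr at 37 C, with tetraoctylammonium bromide (6.4pM to 92 uM) as positive control. Viability reflects luciferase-based ATP signal; AC50 derived from concentration-response curves.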
As for `NC(=Nc1ccccc1)Nc1ccccc1`, the compound was called inactive.
In the case of `CN=C(NC#N)NCCSCc1nc[nH]c1C`, the compound was called inactive.
On to `NC(=O)N1c2ccccc2C=Cc2ccccc21`, for which the compound was classed as inactive.
With `COc1cc(Cc2cnc(N)nc2N)cc(OC)c1OC`, the call was inactive.
Consider `O=c1[nH]c(=O)n([C@H]2C[C@H](O)[C@@H](CO)O2)cc1Br`, for which the result was inactive.
Consider `CCCCNC(=O)NS(=O)(=O)c1ccc(C)cc1`, for which the result was inactive.
Still for that read-out and setting: under `CCCCOCCOCCOCc1cc2c(cc1CCC)OCO2` stands “inactive”.
With `Nc1nc(N)c2nc(-c3ccccc3)c(N)nc2n1`, the call was inactive.
On to `COc1ccc(CN(CCN(C)C)c2ccccn2)cc1`, for which the compound was called inactive.

The next test in a line: Cell Viability - LYMP2-015 (AID 971).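 Note: cells exposed to compound for 24 h; nearly all actives have a fitted effect of over 55% in size.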 Particulars: LYMP2-015 lymphoblastoid cell viability; series mostly up to 92.2 µM. In outline:
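AC50 values reflect Hill-model fits of ATP-based luminescence (CellTiter-Glo) from a human lymphoblastoid line, 2500 cells/well, treated 24 hr at 37 C.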
`NC(=Nc1ccccc1)Nc1ccccc1`: the call was inactive.
For the compound `CN=C(NC#N)NCCSCc1nc[nH]c1C`, the call was inactive.
For the compound `NC(=O)N1c2ccccc2C=Cc2ccccc21`, the compound was classed as inactive.
Turning to `COc1cc(Cc2cnc(N)nc2N)cc(OC)c1OC`, the compound was classed as inactive.
Same read-out and setting: the entry for `O=c1[nH]c(=O)n([C@H]2C[C@H](O)[C@@H](CO)O2)cc1Br` is “inactive”; for `CCCCNC(=O)NS(=O)(=O)c1ccc(C)cc1` it is “inactive”; for `CCCCOCCOCCOCc1cc2c(cc1CCC)OCO2` it is “inactive”.
With `Nc1nc(N)c2nc(-c3ccccc3)c(N)nc2n1`, the compound was called inactive.
Still for that read-out and setting: the entry for `COc1ccc(CN(CCN(C)C)c2ccccn2)cc1` is “inactive”.

The record behind these values is PubChem BioAssay (NCATS).
